Growth data for 36 compounds are collected here from PubChem BioAssay (NCI).

Several values for one entry are separate records, joined by “and”; a condition that tells them apart may be missing. Equal values may be shown once. About 83,000 compounds went through this panel and 20% of them were active in at least one assay; those are over-represented in the sample as a whole.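 Cells were grown in 96-well plates and exposed to the test compound at a single concentration for 48 hours; results are reported as percent growth, with values below 10 considered active.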 Unmarked numbers belong to inactive results. Activity calls are given as the source filed them.

One assay has as its system SNB-19 CNS. Briefly: NCI-60 one-dose screen, 48 h (100 = growth as untreated, 0 = no growth, -100 = all killed). The following applies: 1 µM. The protocol: Growth inhibition of the SNB-19 human tumor cell line is measured as a screen for anti-cancer activity. Cells are grown in 96 well plates and exposed to the test compound for 48 hours. Compounds are tested at a single concentration, which is 10^-5 M for most compounds. The reported endpoint is percent growth (GI% or GIPRCNT), where numbers from 0 - 100% represent growth inhibition, and numbers from -100% - 0 represent cell death. For example, a value of 40 represents 60% growth inhibition. A value of 0 means no net growth occurred over the course of the experiment. A value of -40 indicates 40% of cells at the beginning of the experiment died by the end of the experiment. A value of -100 means all cells are dead at the end of the experiment.
NCI-60 Human Tumor Cell Lines Screen was performed using the standard one-dose NCI protocol, which is described in more detail at https://dtp.cancer.gov/discovery_development/nci-60/default.htm.
Compounds with GIPRCNT values below 10 were considered active. Activity score was based on GIPRCNT using the following formula: […]
Score is 0 for GIPRCNT values of 100 or above, 50 for GIPRCNT values of 0, and 100 for GIPRCNT values of -100.
As for `CNC(=O)c1cc(Oc2ccc(CC(=O)Nc3cc(C(C)(C)C)nn3C)cc2)ccn1`, the growth is 71.4%.

The same assay, now with this note: 10 µM.
Take `CC1(C)OB(c2ccc(Cn3cc(F)c(=O)[nH]c3=O)cc2)OC1(C)C`: the growth was 103%. As for `Cc1[nH]c(-c2nc3ccccc3[nH]2)c(C)c1C(=O)NC(C)C1CCCCC1` (stereo not given), the growth was 86.6%. The same measure, in the same setting: in the case of `CNC(=O)c1cc(Oc2ccc(CC(=O)Nc3cc(C(C)(C)C)nn3C)cc2)ccn1` it was 65.3%.

Staying with this assay, now noted: 10 µM unless noted.
Take `COc1ccc2ccccc2c1/C=N/N1CCCCC1`: the growth was 88.1%. The same measure, in the same setting: under `CCNC(=O)Nc1ccc(-c2nc3c(c(N4CCOC[C@@H]4C)n2)CCN(C2COC2)C3)cc1` stands 59.2% and 15.7%. Still for that read-out and setting: under `C1CCCCNCCC1` stands 110%. On the same count and under the same terms, in the case of `Nc1ccccc1SC1CC(=O)N(c2cccc3ccccc23)C1=O` (stereo not given) it was 96.7%; in that of `O=C(N/N=C/c1ccc2c(c1)OCO2)c1ccncc1`, 111% and 103%; in that of `COc1cc(NS(C)(=O)=O)ccc1Nc1c2ccccc2nc2c(C)cccc12`, 19.8% and 25.2%. As to `NS(=O)(=O)c1cc2c(cc1Cl)NC(C(Cl)Cl)NS2(=O)=O` (stereo not given), the growth was 104% and 105%. On the same count and under the same terms, under `NC(=O)NO` stands 105% and 69.6%; under `Cc1cccc(/C=C\C(=O)c2ccccc2)c1`, 86.7% and 103%; under `N#C/C(=C1C=C/C(=N/O)C(Br)=C/1)c1ccccc1`, 94.9%. The same measure, in the same setting: under `CC(C)(O)Cn1cc(-c2ccc3nc(OC4CC4)ccc3c2)c2c(N)ncnc21` stands 74.8% and 64.3%. On the same count and under the same terms, under `ClC/C=C/CSc1ncnc2nc[nH]c12` stands 98.6% and 102%; under `Cn1c(=O)c2[nH]c(CCCCCCCCc3nc4ccccc4[nH]3)nc2n(C)c1=O`, 66.9% and 65.4%. For the compound `CC(=O)c1ccc2c(c1)N(CCCN1CCN(CCO)CC1)c1ccccc1S2`, the growth is 114% and 46.4%. The same measure, in the same setting: under `CC(=O)Oc1cc(C(=O)O)cc(OC(C)=O)c1OC(C)=O` stands 93.4% and 108%; under `COc1ccccc1NC(=O)OCC#CCOC(=O)Nc1ccccc1OC`, 104% and 88.7%; under `CCOC(=O)Nc1ccc2c(c1)/C(=N\NC(N)=S)c1ccccc1-2`, 78.4% and 75.3%.

With `O=[N+]([O-])c1ccccc1N(S(=O)(=O)c1ccccc1)S(=O)(=O)c1ccccc1`, the growth is 107% and 98.6%.

For `O=C1OC2(c3ccccc31)c1ccc(O)c(O)c1Oc1c2ccc(O)c1O`, the growth was 110% and 108%.

As for `CCCCOc1cc(C(=O)NCCN(CC)CC)c2ccccc2n1`, the growth is 90.1% and 91.9%.

Turning to `CC1CCCC(=O)O1` (stereo not given), the growth was 111%.

In the case of `Cn1cc(-c2cc3c(Nc4ccc(CC(=O)Nc5cc(C(C)(C)C)on5)cc4)ncnc3[nH]2)cn1`, the growth was 2.07% (active) and 3.84% (active). Same read-out and setting: under `O[C@H](c1cc(C(F)(F)F)nc2c(C(F)(F)F)cccc12)[C@@H]1CCCCN1` stands 60.1% and 65.9%; under `CCN(CC)CCC(CNc1ccnc2cc(Cl)ccc12)c1ccc(OC)cc1` (stereo not given), 98.5% and 92.2%. The same measure, in the same setting: under `O=c1c2ccccc2nc2n1Cc1nc3ccccc3c(=O)n1C2` stands 102% and 91.9%; under `CC(C(=O)O)n1cc(C#N)c(=O)[nH]c1=O` (stereo not given), 107% and 101%; under `Nc1ccccc1Nc1ccccc1`, 97.9% and 105%. Same read-out and setting: in the case of `O=C(N/N=C/c1ccccc1)N/N=C/c1ccccc1` it was 105% and 106%; in that of `CC(C)C(=O)Nc1ccc([N+](=O)[O-])c(C(F)(F)F)c1`, 96.8% and 102%. As for `NC(=S)NS(=O)(=O)c1ccc(N)cc1`, the growth is 113%. `CC(CN=Cc1ccccc1O)N=Cc1ccccc1O` (stereo not given): the growth was 96.1% and 101%. The same measure, in the same setting: in the case of `Cc1cc(-c2ccc(NS(=O)(=O)c3ccccc3)c(C)c2)ccc1NS(=O)(=O)c1ccccc1` it was 91.4% and 101%; in that of `CCOC(=O)Nc1nc2ccccc2[nH]1`, 99.9% and 31.5%.

Staying with this assay, now noted: 30 µM.
In the case of `CNC(=O)c1cc(Oc2ccc(CC(=O)Nc3cc(C(C)(C)C)nn3C)cc2)ccn1`, the growth is 81.3%.

Still in this assay, the particulars now being: 50 µM.
`CC1(C)OB(c2ccc(Cn3cc(F)c(=O)[nH]c3=O)cc2)OC1(C)C`: the growth is 70.6%.

The same assay, now with this note: 100 µM.
Take `Cc1[nH]c(-c2nc3ccccc3[nH]2)c(C)c1C(=O)NC(C)C1CCCCC1` (stereo not given): the growth is -94.7% (active).
